Hits are enriched below; roughly 2.4% of the tested compounds scored in any of these assays.
WRN inhibitor – inhibitors of human WRN helicase; Q14191; WRN helicase unwinding, fluorescent forked duplex, kinetic; Potency, µM (titrated, usually from 114 µM), for inactives: top-dose activity change, negative = inhibition, hits mostly inhibitors; 360,000 tested, 0.46% active; also: potency is read from the fitted curve at half-maximal effect; % is scaled to controls: 0 for no effect and ±100 for the full control effect; nearly all actives have a fitted effect of over 55% in size
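Kinetic fluorescence helicase assay: unwinding of a quenched forked DNA duplex (100 nM final) with 2 mM ATP final raises red fluorescence (525/598 nm). Compounds sat 15 min at room temperature with 20 nM WRN beforehand.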
Pol eta inh-1 – blocks human DNA polymerase eta activity | Q9Y253 | recombinant Pol eta, fluorescent DNA replication assay | Potency, µM (highest dose often 114 µM), inactives show at the top dose activity change, negative = inhibition, usual class: inhibitors | 390,000 tested, 1.2% active | AID 588591; also: potency is read from the fitted curve at half-maximal effect; % is scaled to controls: 0 for no effect and ±100 for the full control effect
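Fluorescent replication assay: 50 nM final substrate added after a 15 min room-temperature compound preincubation with 10 nM enzyme. Signal taken at 0 min and again at 10 min.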
FEN1 inhibitor – human FEN1 inhibition; P39748; Recombinant FEN1 flap cleavage, fluorescence, 15 min; Potency, µM (doses to about 114 µM), without a hit: at the highest dose activity change, negative = inhibition, hits mostly inhibitors; 390,000 tested, 0.35% active; also: potency is read from the fitted curve at half-maximal effect; % is scaled to controls: 0 for no effect and ±100 for the full control effect; nearly all actives have a fitted effect of over 65% in size
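Steps: FEN1 (10 nM) dispensed; compound added by pin tool; 15 min at room temperature; substrate added to 50 nM final; reads at 0 min and 15 min; data normalized and fitted (four-parameter Hill).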
Pol beta inh-1 – inhibitors of human DNA polymerase beta; Pol beta primer extension/strand displacement, fluorescence kinetic; 340,000 tested, 1.3% active; P06746; Potency, µM (titrated, usually from 114 µM), for inactives: at the highest dose activity change, negative = inhibition, hits mostly inhibitors; also: potency is read from the fitted curve at half-maximal effect; % is scaled to controls: 0 for no effect and ±100 for the full control effect
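10 nM enzyme + cpd, 15 min RT; start with substrate 50 nM final; read 0 min and after 10 min RT. Corrected, normalized data; 4-parameter Hill curve fit.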
POLI inh – inhibitors of human DNA polymerase iota | Potency, µM (top dose mostly 115 µM), for the others: top-dose activity, negative = inhibition, hits mostly inhibitors | AID 588590 | Pol iota fluorescent replication assay, 10 min | Q9UNA4 | 390,000 tested, 1% active; also: potency is read from the fitted curve at half-maximal effect
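Pol iota at 10 nM preincubated 15 min with compounds at room temperature; reaction started with fluorescent substrate, 50 nM final. Fluorescence read kinetically at 0 and 10 min; buffer-only wells as negative control.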
Pol kappa inh-1 – inhibitors of human DNA polymerase kappa; Q9UBT6; purified Pol kappa, fluorescent DNA synthesis assay, 10 min; Potency, µM (highest dose often 107 µM), inactives show at the highest dose activity, negative = inhibition, hits mostly inhibitors; 400,000 tested, 0.53% active; AID 588579; also: potency is read from the fitted curve at half-maximal effect; % is scaled to controls: 0 for no effect and ±100 for the full control effect
Target sequence (Q9UBT6 whole entry, looked up): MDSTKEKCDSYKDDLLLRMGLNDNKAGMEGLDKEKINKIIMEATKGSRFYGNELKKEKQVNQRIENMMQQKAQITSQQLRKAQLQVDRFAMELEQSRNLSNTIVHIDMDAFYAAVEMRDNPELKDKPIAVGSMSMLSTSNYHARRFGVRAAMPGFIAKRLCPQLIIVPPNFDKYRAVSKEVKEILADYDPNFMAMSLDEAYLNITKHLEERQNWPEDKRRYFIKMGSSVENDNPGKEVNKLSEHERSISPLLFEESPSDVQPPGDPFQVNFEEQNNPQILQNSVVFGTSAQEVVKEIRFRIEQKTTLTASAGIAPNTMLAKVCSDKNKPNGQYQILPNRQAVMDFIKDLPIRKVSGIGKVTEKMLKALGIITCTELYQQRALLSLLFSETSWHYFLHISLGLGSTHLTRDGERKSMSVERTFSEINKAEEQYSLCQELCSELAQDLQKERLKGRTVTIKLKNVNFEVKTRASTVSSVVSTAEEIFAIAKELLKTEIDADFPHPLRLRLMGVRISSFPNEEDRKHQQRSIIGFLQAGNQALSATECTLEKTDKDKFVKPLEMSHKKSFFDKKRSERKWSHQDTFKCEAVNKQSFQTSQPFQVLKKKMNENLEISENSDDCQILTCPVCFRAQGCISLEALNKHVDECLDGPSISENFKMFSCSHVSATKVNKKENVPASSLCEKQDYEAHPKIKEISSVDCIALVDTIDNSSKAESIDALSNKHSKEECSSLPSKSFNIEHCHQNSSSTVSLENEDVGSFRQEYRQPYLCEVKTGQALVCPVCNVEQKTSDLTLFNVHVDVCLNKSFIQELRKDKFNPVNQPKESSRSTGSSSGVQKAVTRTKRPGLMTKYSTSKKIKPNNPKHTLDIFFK
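Fluorescent qHTS in 1536-well format: enzyme (10 nM) and compound sat 15 min at room temperature before 50 nM substrate (final) was added. Signal taken at 0 and 10 min; no-enzyme buffer wells were negative controls.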
Pol beta inh-2 – Inhibitors of human DNA polymerase beta, hit validation. shares compounds with Pol beta inh-1. Pol beta primer extension/strand displacement, fluorescence kinetic. Potency, µM, hits mostly inhibitors. 250 tested, 87% active. AID 540280; calls by dose curve; also: potency is read from the fitted curve at half-maximal effect
Klenow counter – inhibits Klenow fragment polymerase in counter-screen; shares compounds with Pol beta inh-1; Klenow exo- polymerase counter-screen, fluorescent DNA substrate; activity change, negative = inhibition, % at 57.1 µM; 250 tested, under 10 active; AID 540300
HIV RT inh – inhibits HIV-1 reverse transcriptase in counter-screen; shares compounds with Pol beta inh-1; HIV-1 RT polymerase activity, counter-screen; AID 540301; activity % (negative = inhibition, positive = activation), % at 57.1 µM; 250 tested, under 10 active
POLB valid – validation of human DNA polymerase beta inhibitors | 110 tested, 91% active | radiolabeled primer extension gel assay, phosphorimager | AID 540325 | shares compounds with Pol beta inh-1 | inhibition, % at 10 µM;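 active = inhibition at 10 µM of 30% or more; inconclusive = no clear call, values can overlap the other calls; inactive = inhibition at 10 µM under 30%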
TbPGK inh – validation of Trypanosoma brucei phosphoglycerate kinase inhibitors; TbPGK coupled GAPDH assay, Kinase-Glo luminescence; shares compounds with Pol kappa inh-1; Potency, µM (series often up to 57.5 µM), inactives show at the top dose activity change, negative = inhibition, most hits filed as inhibitors; 500 tested, 79% active; also: potency is read from the fitted curve at half-maximal effect; % is scaled to controls: 0 for no effect and ±100 for the full control effect; nearly all actives have a fitted effect of over 65% in size
Pol iota confirm – Human Pol iota inhibitor confirmatory assay; Pol iota primer extension, TAMRA/BHQ fluorescence; shares compounds with Pol kappa inh-1; Potency, µM, usual class: inhibitors; 1,500 tested, 77% active; also: potency is read from the fitted curve at half-maximal effect
Pol kappa inh-2 – Pol kappa (human) inhibition, cherry-pick confirmation. shares compounds with Pol eta inh-1. purified Pol-kappa, fluorescent strand-displacement substrate. Potency, µM, most hits filed as inhibitors. 920 tested, 76% active. AID 720501; also: potency is read from the fitted curve at half-maximal effect
Pol eta inh-2 – Pol eta (human) inhibition, cherry-pick confirmation; shares compounds with Pol eta inh-1; Pol eta primer extension, TAMRA/BHQ fluorescence, 10 min; Potency, µM, usual class: inhibitors; 2,600 tested, 64% active; also: potency is read from the fitted curve at half-maximal effect
* = called active by the depositor; ? = inconclusive; / = no result given; [ ] = another dose, or the depositor's remark. Unless noted, calls follow the shape of the dose curve; as a rule, active = well fitted curve in the direction sought with a large enough effect; inconclusive = small, poorly fitted or top-dose-only effect, or another doubt; inactive = no such curve, though single readings can be large; an effect the other way counts as inactive or inconclusive.

SMILES	WRN inhibitor	Pol eta inh-1	FEN1 inhibitor	Pol beta inh-1	POLI inh	Pol kappa inh-1	Pol beta inh-2	Klenow counter	HIV RT inh	Pol iota confirm	Pol eta inh-2	others
CCn1c(SCC(=O)c2ccc(O)c(O)c2)nnc1-c1ccccc1OC	20µM*	1.4µM*	2%	10µM*	10µM*	20µM*	8.9*	-10	?	?	30*	TbPGK inh=7.3µM*;Pol kappa inh-2=17*
Oc1ccc(C[C@H]2CNCCN2CCc2cccc3ccccc23)cc1	4%	-10%	-19%	/	?	-14%	/	/	/	/	/	TbPGK inh=?
O=C(NCc1ccco1)c1c2c(nc3ccccc13)CCC2	45µM*	3.2µM*	?	11µM*	8.9µM*	32µM*	25*	-6	10	?	85*	POLB valid=99*
CCCCc1cc(=O)oc2cc(C)c(CN3CCCC3)c(O)c12	50µM*	20µM*	?	5µM*	11µM*	?	35*	1	12	/	30*
O=C(Oc1ccc2c(c1)OCO2)c1cc2c(s1)CCC2	?	4µM*	?	10µM*	5µM*	20µM*	16*	-31	30	19*	67*	TbPGK inh=?
CCc1cccc(NC(=O)CCS(=O)(=O)c2ccc(C)cc2)c1	/	-17%	-3%	25%	6%	5%	/	/	/	/	/
Cc1ccc(SCC(=O)c2ccc(CC(=O)O)s2)cc1	?	50µM*	-3%	11µM*	?	?	32*	-6	-15	/	76*
Cc1oc(-c2ccc(F)cc2)cc1-c1nn2c(-c3ccoc3C)nnc2s1	?	7.9µM*	-11%	3.5µM*	7.9µM*	28µM*	?	-6	3	?	76*
CC(=O)Nc1ccc(C(=O)Nc2cccc(-c3cnc4ccccc4n3)c2)cc1	-20%[11.6 µM]	?	2%	4.5µM*	1%	-12%	14*	-31	-10	30*	?	Pol kappa inh-2=47*
Cc1cc(C)n2c(SC/C(O)=C(\C#N)c3nc4ccccc4[nH]3)nnc2n1	?	3.2µM*	?	18µM*	11µM*	45µM*	35*	5	-4	/	76*	POLB valid=100*
Cc1nnc(SCC(=O)NN2C(=O)NC3(CCCCC3)C2=O)s1	9%	-13%	-3%	4%[57.1 µM]	36%	-19%	/	/	/	/	/
COc1ccc(N2CCN(C(=O)Cc3ccc(S(=O)(=O)N4CCOCC4)s3)CC2)cc1	?	20µM*	-20%	13µM*	20µM*	79µM*	32*	-33	45	42*	48*	POLB valid=83*
Cc1ccc(/C=C/C(=O)N2CCc3ccccc32)o1	?	8.9µM*	-18%	13µM*	35µM*	?	18*	-3	20	67*	67*
COc1ccc(Cl)cc1NC(=O)CSc1nnc2[nH]c(=O)cc(C)n12	/	-11%	0%	-13%	-16%	-7%[60.1 µM]	/	/	/	/	/
CC(=O)Nc1ccc(N(C(=O)Cn2nnc3ccccc32)C(C(=O)NCc2ccccc2)c2ccc(C)cc2)cc1 (stereo not drawn)	/	-2%	-8%	11%	?	-11%	/	/	/	/	/
O=c1c2cc(N3CCOCC3)ccc2[nH]c(=S)n1Cc1ccc(Cl)cc1	-7%	-6%	-5%	2%	-6%	-4%	/	/	/	/	/
COc1ccc(CN(CCO)CCO)cc1[N+](=O)[O-]	-3%	6%	14%	45%	12%	6%	/	/	/	/	/
C=C(C)CCOC(=O)C(CC(=O)O)NCc1ccco1 (stereo not drawn)	-4%[11.6 µM]	11µM*	6%	8.9µM*	-7%	?	35*	-7	10	/	27*	Pol kappa inh-2=19*
CC(C)Cn1c(N)c(C(=O)COC(=O)c2cc(-c3ccco3)nc3ccccc23)c(=O)n(C)c1=O	?	18µM*	?	14µM*	25µM*	?	11*	-7	-16	/	48*
COc1ccc(/C=N/Nc2snc(SC)c2C#N)cc1OC	-12%	-5%	-5%	?	?	-22%	/	/	/	/	/
COc1ccccc1-n1c(SCC(=O)NC(C)(C)C)nc(O)cc1=O	-10%	-5%	-9%	2%	-11%	-11%	/	/	/	/	/
Cc1c(O)nc(SCC(=O)Nc2ccc3c4c(cccc24)CC3)n(-c2ccccc2)c1=O	-19%	-15%	-12%	?	61%	-3%	/	/	/	/	/
Cc1ccc(CN2C(=O)C(=O)c3cc(Br)cc(C)c32)cc1	/	-19%	?	-6%	-23%	-24%	/	/	/	/	/
COc1ccc2c(c1)c(=O)oc1cc(OCC(=O)N3CCc4ccccc4C3)ccc12	?	89µM*	-9%	11µM*	?	?	/	/	/	34*	76*	TbPGK inh=3.3µM*;Pol kappa inh-2=8.4*
